Assay results taken from PubChem BioAssay (NCI).
The panel holds about 79,000 compounds, 15% with a hit somewhere; the sample as a whole holds those more often. No stated cut-off is given here; in the data, active means growth inhibition above about 70%; inactive means the rest. Where a SMILES comes first, the peptide text is derived from it. [ ]: non-standard residue; d: D form. The star is where a group is joined. ξ: configuration not given here. ξD = NC(CC(=O)O)C(=O)O; Boc = CC(C)(C)OC(=O)*; Aib = CC(C)(N)C(=O)O; OBn = c1ccc(CO*)cc1

How the values were obtained:
[1] = NCI Yeast Anticancer Drug Screen. Data for the rad50 strain (AID 155);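 further: 0% = growth of vehicle-only cultures of the same strain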; settings: S. cerevisiae rad50 strain growth inhibition; at 50.0 µM; active compounds read high
How it was run: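 Genetically altered yeast (DNA repair pathway); compound treatment; growth inhibition vs vehicle ctrl.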

[2] = NCI Yeast Anticancer Drug Screen. Data for the mec2-1 strain (AID 157); settings: S. cerevisiae mec2-1 strain, at 50.0 µM, active compounds read high
How it was run: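 Cells of the genetically defined mec2-1 yeast strain are incubated with test compound. Inhibition of growth is calculated against vehicle-treated controls.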

[3] = NCI Yeast Anticancer Drug Screen. Data for the sgs1 mgt1 strain (AID 161);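 further: 0% = growth of cultures given vehicle only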; settings: S. cerevisiae sgs1 mgt1 strain, at 50.0 µM, active compounds read high
How it was run: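 Test agents were incubated with a DNA-repair-mutant yeast strain. Growth was then read and compared against vehicle-treated controls.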

[4] = NCI Yeast Anticancer Drug Screen. Data for the cln2 rad14 strain (AID 165);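 further: 0% = growth equal to vehicle treated cultures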; settings: S. cerevisiae cln2 rad14 strain, at 50.0 µM, active compounds read high
How it was run: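 The screen exposed genetically defined yeast (cln2 rad14) to test compounds and scored growth inhibition relative to vehicle-treated controls.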

[5] = NCI Yeast Anticancer Drug Screen. Data for the bub3 strain (AID 167); settings: S. cerevisiae bub3 mutant strain, at 50.0 µM, active compounds read high
How it was run: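 Yeast carrying a defined mutation is treated with each compound, and growth is compared with that of vehicle-exposed cells to give inhibition.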

[6] = NCI Yeast Anticancer Drug Screen. Data for the mlh1 rad18 strain (AID 175); settings: S. cerevisiae mlh1 rad18 strain growth inhibition; at 50.0 µM; active compounds read high
How it was run: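 Compound-treated yeast growth, normalised to vehicle controls. Strain bears defined DNA repair mutations.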

Measured: growth inhibition

CN1CCC(Cl)(C(=O)c2ccccc2)CC1
inactive: [1] 26.2% | [2] 4.35% | [3] 25.6% | [4] -9.5% | [5] 5% | [6] 8.25%

O=C1NCC2Cc3ccccc3C(c3ccccc3)=C12 (stereo unspecified)
inactive: [1] -1.6% | [2] -1.1% | [3] 5.6% | [4] -6.15% | [5] -3.9% | [6] -4.25%

O=C(NCc1ccccc1)c1ccc([N+](=O)[O-])cc1
inactive: [1] -7.2% | [2] 13.8% | [3] 10.3% | [4] -44.2% | [5] 22.8% | [6] 11.7%

COC(=O)C(Cc1ccccc1)NC(=O)C1CSC(C)(C)N1C=O (stereo unspecified)
inactive: [1] 3.25% | [2] 16.4% | [3] 21.6% | [4] 3.05% | [5] 22.8% | [6] -20.4%

c1ccc(COc2ccc(CC3SCCCS3)cc2)cc1
inactive: [1] -30.5% | [2] -35.8% | [3] -10.4% | [4] 24.9% | [5] 16.6% | [6] -7.5%

CC(=O)Oc1ccc2ccccc2c1CS(=O)(=O)O
inactive: [1] 5.6% | [2] 6.05% | [3] 10.9% | [4] 4.35% | [5] 3.35% | [6] 10.4%

Nc1ccc([N+](=O)[O-])cc1F
inactive: [1] -18.6% | [2] -9.05% | [3] -9.85% | [4] -20.9% | [5] 3.95% | [6] -0.95%

Nc1ccc2ccc(S(=O)(=O)O)cc2c1
inactive: [1] -17.7% | [2] -19.9% | [3] -31.4% | [4] -23.3% | [5] -8.8% | [6] -17.9%

O=CCCc1ccccc1
inactive: [1] 31.6% | [2] -22.1% | [3] -22.2% | [4] -29.6% | [5] 22% | [6] 56.1%

NC(Cc1cnc[nH]1)C(=O)NC(Cc1ccc(O)cc1)C(=O)O (stereo not drawn) (H-His-Tyr-OH; configuration not given here)
inactive: [1] 7.6% | [2] -23% | [3] 7.2% | [4] 16.6% | [5] 9.85% | [6] 22%

CCC(O)(CC)Cc1ccc(Cl)cc1
inactive: [1] -1% | [2] -9.55% | [3] -0.4% | [4] -12.2% | [5] -12.4% | [6] -6.65%

CCN(CC)CCOC(=O)c1ccc(N)c2ccccc12
inactive: [1] -3.8% | [2] 12.2% | [3] -14.3% | [4] -22.4% | [5] 5.5% | [6] 6.85%

CC(C)(C)OC(=O)NC(CC(=O)OCc1ccccc1)C(=O)NC(C)(C)C(N)=O (stereo unspecified) (Boc-[ξD](OBn)-[Aib]-NH2)
inactive: [1] 5.25% | [2] 11.8% | [3] 2% | [4] 26.6% | [5] 23.4% | [6] -19.8%

COc1cc(/C=C2/C(=O)N=C(NC(C)=O)N2C)ccc1OC(C)=O
inactive: [1] -35.9% | [2] -2.55% | [3] -14.7% | [4] 6.35% | [5] 5.55% | [6] -37.1%

COc1cc(C2C3=C(CCC3=O)Oc3cc4c(cc32)OCO4)cc(OC)c1OC (stereo unspecified)
inactive: [1] 2.55% | [2] 17.1% | [3] -12.2% | [4] 2.05% | [5] -4.55% | [6] 1.8%

Cc1ccc(CCOC(=O)Nc2ccccc2)cc1
inactive: [1] -7.55% | [2] 6.4% | [3] -3.25% | [4] -13.1% | [5] 1.8% | [6] 17.2%

CN1CCC/C1=N\c1ncn[nH]1
inactive: [1] 3.3% | [2] -21.1% | [3] -4.45% | [4] -65.3% | [5] -8.5% | [6] -2.85%

CC(C)COc1ccc(O)cc1
inactive: [1] 8.95% | [2] -3.55% | [3] -16.5% | [4] -43.5% | [5] -11% | [6] 3.35%

O=C(NCCc1c[nH]c2ccccc12)C1CC1
inactive: [1] -40% | [2] 16.6% | [3] -14.8% | [4] -32.2% | [5] 7.05% | [6] -25.9%

CN1CCCC1=Nc1ccc([N+](=O)[O-])cc1
inactive: [1] 23.1% | [2] -3.55% | [3] 23% | [4] -29.3% | [5] -11.9% | [6] 25.9%

CN(C)C(=O)CCOc1cccc2ccccc12
inactive: [1] 16.6% | [2] -3.1% | [3] -16% | [4] -69.5% | [5] -20.8% | [6] 1%

O=C(O)CNC(=O)C(=O)c1c[nH]c2ccc([N+](=O)[O-])cc12
inactive: [1] -6.5% | [2] -27.8% | [3] 1.05% | [4] -7.8% | [5] -2.1% | [6] 0.2%

Nc1n[nH]c(CO)n1
inactive: [1] 7.3% | [2] 4.05% | [3] -6.6% | [4] 9.65% | [5] -14.8% | [6] -7.1%

CC1=C(C(=O)N(C)c2ccc(Cl)c(C(=O)OC(C)C)c2)SCCO1
inactive: [1] -19.6% | [2] -50.8% | [3] -12.1% | [4] -6% | [5] -11.8% | [6] -28.1%

CCOC(=O)C1(Br)C(c2ccccc2)NC(=O)NC1(C)Br (stereo unspecified)
inactive: [1] 9.15% | [2] -12.2% | [3] 0.6% | [4] 12.8% | [5] -1.75% | [6] -14.6%

CC(C)C(N)C(=O)NC(C(=O)O)C(C)C (stereo unspecified)
inactive: [1] 12.8% | [2] -9.35% | [3] -4.3% | [4] -19.5% | [5] -0.6% | [6] 19.3%

CCN(/C=C/C=C(C#N)C#N)CC
inactive: [1] 6.05% | [2] -5.3% | [3] -9.05% | [4] -15.8% | [5] 6.35% | [6] -12.7%

CCOC(=O)Cc1cc(=O)oc2cc(O)ccc12
inactive: [1] -22.9% | [2] 2.3% | [3] 4.1% | [4] 22.7% | [5] -1.8% | [6] -1.1%

CCc1cc(C(=O)NN)c2ccccc2n1
inactive: [1] -17.6% | [2] -14.6% | [3] -10.6% | [4] -18.4% | [5] -11.8% | [6] 11.5%

COc1ccc(-c2cc(C(=O)Nc3cccc(C(F)(F)F)c3)[nH]c(=S)n2)cc1
inactive: [1] -26.2% | [2] -7.95% | [3] -42% | [4] 19.3% | [5] -14.1% | [6] -20.9%

C[Si](C)(C)N1N=NC2C(=O)N(c3ccccc3)C(=O)C21 (stereo unspecified)
inactive: [1] -10.4% | [2] -0.5% | [3] -13.4% | [4] 0.1% | [5] 0.4% | [6] -7.4%

CC1CNC2C(C)C3C(CC4C5CCC6CC(N=Cc7ccccc7O)CCC6(C)C5CCC43C)OC2(O)C1 (stereo unspecified)
inactive: [1] 25.8% | [2] -6.2% | [3] -4.3% | [4] -3.95% | [5] 0.3% | [6] 0.55%

O=S1(=O)CCC(Br)c2ccccc2C1 (stereo unspecified)
inactive: [1] 6.15% | [2] 21% | [3] -7% | [4] 14.2% | [5] 3.85% | [6] -5.4%

COc1ccc2nc3cc(Cl)ccc3c(NN3CCN(CCO)CC3)c2c1
inactive: [1] -24.1% | [2] -7.9% | [3] -20.1% | [4] 0.25% | [5] 2.3% | [6] -3.6%

CC(=O)CC1CCC(CC(C)=O)CC1 (stereo unspecified)
inactive: [1] 13.1% | [2] 7.2% | [3] -13.3% | [4] -66.3% | [5] -4.1% | [6] -23.5%

NN(CC(=O)O)CC(=O)O
inactive: [1] 18.8% | [2] -2.8% | [3] 2% | [4] 4.75% | [5] 29.1% | [6] 20.9%

CC(=Nc1ccc(Cl)cc1)c1ccncc1
inactive: [1] -31.9% | [2] -14.5% | [3] -14.8% | [4] -6.4% | [5] 1.3% | [6] -1.8%

CN1C(=O)C(/C=N/NC(=O)c2cccnc2)C(N)N(C)C1=O (stereo unspecified)
inactive: [1] 4.85% | [2] 18.2% | [3] -4.8% | [4] -1.45% | [5] -41.9% | [6] 31.7%

c1ccc(C(Sc2c[nH]c3ccccc23)(c2ccccc2)c2ccccc2)cc1 (tested in a mixture with another compound)
inactive: [1] -20.4% | [2] -11.7% | [3] 9.8% | [4] 1.9% | [5] -38.5% | [6] -25.1%

COc1nc(NC2OCC(O)C(O)C2O)c(NC2OCC(O)C(O)C2O)c(=O)n1C (stereo unspecified)
inactive: [1] -7.5% | [2] -1.7% | [3] -11.6% | [4] 22.5% | [5] -31.1% | [6] -12.2%

C=C(C)C#CC1(O)C=C(OC)C(OC)=CC1=O (stereo unspecified)
inactive: [1] -36.4% | [2] -12.7% | [3] -10.1% | [4] -61.9% | [5] -13.1% | [6] 7.35%
